Reference: PubChem BioAssay (NCI)
About 79,000 compounds went through this panel and 15% of them were active in at least one assay; those are over-represented in the sample as a whole. Unmarked numbers belong to inactive results. No stated cut-off is given here; in the data, active means growth inhibition above about 70%; inactive means the rest. Where a SMILES comes first, the peptide text is derived from it. [ ]: non-standard residue; d: D form. The star is where a group is joined. ξ: configuration not given here. ξV = CC(C)C(N)C(=O)O; ClAc = O=C(CCl)*

Assay: NCI Yeast Anticancer Drug Screen. Data for the rad50 strain (AID 155);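 further: 0% = growth of vehicle-only cultures of the same strain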
Settings: S. cerevisiae rad50 strain growth inhibition; at 50.0 µM; stronger effect = higher value
In short: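 DNA repair mutant yeast, compound exposure, growth read-out; inhibition is taken relative to vehicle.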

Row | SMILES | growth inhibition [%]
1 | CC(C)(C)c1cc(C2COC(=O)COCCOCC(=O)OCCOCCO2)cc(C(C)(C)C)c1O (centres undefined) | 12.5
2 | Cc1nc(-[n+]2nc(-c3ccccc3)nn2-c2ccccc2)sc1C | 3.3
3 | COc1cc2c(cc1-c1coc3cc(O)ccc3c1=O)OCO2 | -12.6
4 | O=C(/C=C(\[O-])c1ccccc1)CCCCCCC(=O)/C=C(\[O-])c1ccccc1.O=C(/C=C(\[O-])c1ccccc1)CCCCCCC(=O)/C=C(\[O-])c1ccccc1.O=C(/C=C(\[O-])c1ccccc1)CCCCCCC(=O)/C=C(\[O-])c1ccccc1.[La+3].[La+3] | -2.3
5 | CN(C)c1ccc(C2=C([O-])C(=C3C=CC(=[N+](C)C)C=C3)C2=O)cc1 | -10.4
6 | O=C1OC(c2ccccc2)=N/C1=C/c1cccs1 | 6.85
7 | CCn1c2c(c3ccccc3c1=O)C(=O)c1ccccc1-2 | 12
8 | CC1=C2NCN(C)N=C2C(C#N)(C#N)C1(C#N)C#N | 24
9 | CCCCCC(O)(CCCCC)CCCCCCCCC1=C(O)c2ccccc2C(=O)C1=O | -17.7
10 | O=C1NC(C2CC3C=CC2C3)Nc2ccccc21 (centres undefined) | 6.75
11 | O=C1CCC2CN3CCc4c([nH]c5ccccc45)C3CC2C1 (centres undefined) | 26.2
12 | Nc1ccccc1SC1CC(=O)N(c2ccccc2Cl)C1=O (centres undefined) | -18.4
13 | C(=C/c1ccc(/C=C/c2ccccc2)cc1)/c1ccccc1 | -22.1
14 | Nc1ccc(I)cc1Cl | 15.8
15 | S=C(NNc1ccccc1)NC1CCCCC1 | 7.35
16 | CC(C)C(C(=O)c1ccccc1)c1ccccc1 (centres undefined) | -0.3
17 | CCOC(=O)c1cc(C)nc2c1c(=O)n(-c1ccccc1)c(=O)n2CCCCN1CCN(c2ncccn2)CC1 | 9.75
18 | CC(C)C(NC(=O)CNC(=O)CCl)C(=O)O (centres undefined) (ClAc-Gly-[ξV]-OH) | 7.6
19 | COc1cc(C2N(c3ccccc3)CCN2c2ccccc2)cc(OC)c1OC | 59

Row | SMILES | growth inhibition [%]
20 | Cc1ccc(CNc2cccc([N+](=O)[O-])c2)cc1 | 8.6
21 | O=C(N/N=C/c1ccc2c(c1)CCC2)c1cc2ccccc2cc1O | 2.55
22 | CCCCCCCCCCCCCCCCOc1ccc(C(=O)NN)cc1N | -18.6
23 | C=CCNC1=C2C[C@@H](C)C[C@@H](OC)[C@@H](OC(=O)CCCN)[C@H](C)/C=C(\C)[C@@H](OC(N)=O)[C@H](OC)/C=C\C=C(/C)C(=O)NC(=CC1=O)C2=O | -5.15
24 | COc1cc(/C=N/NC(=O)c2ccncc2)cc(OC)c1OC | -14.2
25 | Cc1ccc(/C=C2/N=C(N/N=C\c3ccccc3)NC2=O)cc1 | -6.15
26 | COC(=O)C1=CCCC2CN3CCc4c([nH]c5ccccc45)C3CC12 (centres undefined) | 13.8
27 | O=C(/C=C/c1ccccc1)Nc1ccccc1 | 12.9
28 | COc1ccc2nc(NC(=O)/C(C#N)=C/c3ccccc3)sc2c1 | 5.9
29 | CC(=O)NCc1cc(CNC(C)=O)c(C)cc1C | -17.5
30 | C[C@@H]1C[C@](O)([C@@H](C)Cl)C(=O)O[C@@H]2CCN3CC=C(COC(=O)[C@]1(C)O)[C@H]23 | -14.2
31 | O=c1oc(-c2cccc([N+](=O)[O-])c2)nc2ccccc12 | 4.4
32 | CCN(CC)C(C(=O)Nc1ccccc1)C(=O)Nc1ccccc1 | 3.7
33 | COc1ccc(/C=C(\C#N)c2ccc(C)cc2)cc1OC | 50.4
34 | CC(C)Cc1ccc(C(C)C(=O)O)cc1 (centres undefined) | 0.5
35 | CCOC(=O)C(C)Oc1ccccc1[N+](=O)[O-] (centres undefined) | -24.6
36 | Cc1ccc(/C=N/Nc2ccccn2)s1 | -10.9
37 | CS(=O)(=O)c1ccc(NN)c([N+](=O)[O-])c1 (tested in a mixture with another compound) | -25.7

Assay: NCI Yeast Anticancer Drug Screen. Data for the mec2-1 strain (AID 157)
Settings: S. cerevisiae mec2-1 strain, at 50.0 µM, stronger effect = higher value
In short: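 Strain: mec2-1 (DNA repair/cell cycle alteration). Compound exposure, then growth measured; inhibition expressed relative to vehicle.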

Row | SMILES | growth inhibition [%]
38 | CC(C)(C)c1cc(C2COC(=O)COCCOCC(=O)OCCOCCO2)cc(C(C)(C)C)c1O (centres undefined) | -13.8
39 | Cc1nc(-[n+]2nc(-c3ccccc3)nn2-c2ccccc2)sc1C | -15.2
40 | COc1cc2c(cc1-c1coc3cc(O)ccc3c1=O)OCO2 | -24.3
41 | O=C(/C=C(\[O-])c1ccccc1)CCCCCCC(=O)/C=C(\[O-])c1ccccc1.O=C(/C=C(\[O-])c1ccccc1)CCCCCCC(=O)/C=C(\[O-])c1ccccc1.O=C(/C=C(\[O-])c1ccccc1)CCCCCCC(=O)/C=C(\[O-])c1ccccc1.[La+3].[La+3] | -8.75
42 | CN(C)c1ccc(C2=C([O-])C(=C3C=CC(=[N+](C)C)C=C3)C2=O)cc1 | -15.2
43 | O=C1OC(c2ccccc2)=N/C1=C/c1cccs1 | -23.1
44 | CCn1c2c(c3ccccc3c1=O)C(=O)c1ccccc1-2 | 3.9
45 | CC1=C2NCN(C)N=C2C(C#N)(C#N)C1(C#N)C#N | 35.4
46 | CCCCCC(O)(CCCCC)CCCCCCCCC1=C(O)c2ccccc2C(=O)C1=O | -18.6
47 | O=C1NC(C2CC3C=CC2C3)Nc2ccccc21 (centres undefined) | 0.8
48 | O=C1CCC2CN3CCc4c([nH]c5ccccc45)C3CC2C1 (centres undefined) | 14.4
49 | Nc1ccccc1SC1CC(=O)N(c2ccccc2Cl)C1=O (centres undefined) | -33.1
50 | C(=C/c1ccc(/C=C/c2ccccc2)cc1)/c1ccccc1 | -13.9
51 | Nc1ccc(I)cc1Cl | 4.5
52 | S=C(NNc1ccccc1)NC1CCCCC1 | -37.2
53 | CC(C)C(C(=O)c1ccccc1)c1ccccc1 (centres undefined) | -10.1
54 | CCOC(=O)c1cc(C)nc2c1c(=O)n(-c1ccccc1)c(=O)n2CCCCN1CCN(c2ncccn2)CC1 | -32.4
55 | CC(C)C(NC(=O)CNC(=O)CCl)C(=O)O (centres undefined) (ClAc-Gly-[ξV]-OH) | -16.5
56 | COc1cc(C2N(c3ccccc3)CCN2c2ccccc2)cc(OC)c1OC | 62.9

Row | SMILES | growth inhibition [%]
57 | Cc1ccc(CNc2cccc([N+](=O)[O-])c2)cc1 | -13.6
58 | O=C(N/N=C/c1ccc2c(c1)CCC2)c1cc2ccccc2cc1O | -8.15
59 | CCCCCCCCCCCCCCCCOc1ccc(C(=O)NN)cc1N | -29.9
60 | C=CCNC1=C2C[C@@H](C)C[C@@H](OC)[C@@H](OC(=O)CCCN)[C@H](C)/C=C(\C)[C@@H](OC(N)=O)[C@H](OC)/C=C\C=C(/C)C(=O)NC(=CC1=O)C2=O | -0.55
61 | COc1cc(/C=N/NC(=O)c2ccncc2)cc(OC)c1OC | -48.5
62 | Cc1ccc(/C=C2/N=C(N/N=C\c3ccccc3)NC2=O)cc1 | 14.9
63 | COC(=O)C1=CCCC2CN3CCc4c([nH]c5ccccc45)C3CC12 (centres undefined) | -7.8
64 | O=C(/C=C/c1ccccc1)Nc1ccccc1 | -21
65 | COc1ccc2nc(NC(=O)/C(C#N)=C/c3ccccc3)sc2c1 | -24.9
66 | CC(=O)NCc1cc(CNC(C)=O)c(C)cc1C | -13.7
67 | C[C@@H]1C[C@](O)([C@@H](C)Cl)C(=O)O[C@@H]2CCN3CC=C(COC(=O)[C@]1(C)O)[C@H]23 | -16.1
68 | O=c1oc(-c2cccc([N+](=O)[O-])c2)nc2ccccc12 | -10.2
69 | CCN(CC)C(C(=O)Nc1ccccc1)C(=O)Nc1ccccc1 | 2.8
70 | COc1ccc(/C=C(\C#N)c2ccc(C)cc2)cc1OC | 52.8
71 | CC(C)Cc1ccc(C(C)C(=O)O)cc1 (centres undefined) | 9.7
72 | CCOC(=O)C(C)Oc1ccccc1[N+](=O)[O-] (centres undefined) | -41.2
73 | Cc1ccc(/C=N/Nc2ccccn2)s1 | -12.5
74 | CS(=O)(=O)c1ccc(NN)c([N+](=O)[O-])c1 (tested in a mixture with another compound) | -46.8
